# Screening data deposited in PubChem BioAssay by The Scripps Research Institute Molecular Screening Center.
# FBW7 activator – FBW7 E3 ligase activators, primary screen, biochemical, AlphaScreen, human; F-box/WD repeat-containing protein 7 (Homo sapiens), Q969H0; normalized activity (activation), % at 26.1 µM; AlphaScreen FBW7–phospho-cyclin E peptide binding, activator screen; AID 1259310, 2017; 650,000 compounds, 0.13% hits; in the data active = normalized activity above about 1.9%;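 note: purified mutant Fbw7 with reduced substrate affinity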
# MITF inh – MITF inhibitors, primary screen, biochemical, AlphaScreen, human. Microphthalmia-associated transcription factor (Homo sapiens), O75030. AlphaScreen MITF homodimerization, bead proximity signal. inhibition, % at 2.6 µM. 650,000 compounds, 0.91% hits; in the data active = inhibition above about 50%;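 note: 0% = vehicle wells with protein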
# Target sequence (O75030 whole entry, looked up): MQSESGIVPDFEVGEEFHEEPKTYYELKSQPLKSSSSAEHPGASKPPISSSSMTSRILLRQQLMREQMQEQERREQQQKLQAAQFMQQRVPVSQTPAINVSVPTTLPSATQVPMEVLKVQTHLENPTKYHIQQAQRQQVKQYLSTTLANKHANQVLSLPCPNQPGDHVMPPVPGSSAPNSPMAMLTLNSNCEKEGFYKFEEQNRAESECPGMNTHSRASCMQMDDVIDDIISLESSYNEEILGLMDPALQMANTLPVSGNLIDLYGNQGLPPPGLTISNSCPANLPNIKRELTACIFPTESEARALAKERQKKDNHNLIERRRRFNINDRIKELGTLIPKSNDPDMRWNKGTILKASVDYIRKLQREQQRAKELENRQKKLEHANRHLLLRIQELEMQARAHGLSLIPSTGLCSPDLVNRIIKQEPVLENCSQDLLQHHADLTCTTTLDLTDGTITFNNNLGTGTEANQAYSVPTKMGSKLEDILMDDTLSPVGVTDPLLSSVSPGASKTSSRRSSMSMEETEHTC
# GPR151 ag – activators of human GPR151, primary screen, cell-based, PathHunter beta-arrestin, luminescence | activation, % at 11.2 µM | G-protein coupled receptor 151 (Homo sapiens), Q8TDV0 | 650,000 compounds, 1% hits | PathHunter beta-arrestin GPR151 cells; in the data active = activation above about 4.9%;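 note: 0% = median of compound wells and 100% = cells with positive control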
# TEAD-YAP inh – TEAD-YAP interaction inhibition, primary screen, TEAD-YAP interaction inhibitor project, luminescence, HEK-TIYL cells; 640,000 compounds, 1.4% hits; inhibition, % at 9.12 µM; TEAD-Gal4/YAP UAS-luciferase luminescence; AID 1259422, 2018; in the data active = inhibition above about 32%;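 note: 0% = median of test compound wells and 100% = reference inhibitor wells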
# An asterisk follows results filed as active. Compounds with a hit are over-represented: about 3.5% of the library has one in this group of screens.
SMILES,FBW7 activator,MITF inh,GPR151 ag,TEAD-YAP inh
Cc1ccccc1N=c1oc2ccccc2cc1-c1nc2ccccc2[nH]1,-0.1,0.0,-9.7,42.7*
NC(=O)CSc1nc2nccnc2c(=O)n1Cc1ccccc1,0.0,0.3,0.0,1.4
COc1ccccc1N1CCN(C(=O)c2cc(OC)c(OC)c(OC)c2)CC1,-0.3,-7.9,0.7,64.3*
COc1cccc2c1NC(C)(C)c1ssc(=Nc3ccc(S(N)(=O)=O)cc3)c1-2,-0.1,-2.7,2.9,1.0
Cc1cccn2cc(-c3ccc(NC(=O)CC(C)C)cc3)nc12,0.1,9.7,-4.2,-42.6
CCN(CC)C(=O)C1CCCN(c2nc(C)cc(NCc3cccc(C(F)(F)F)c3)n2)C1 (stereo unspecified),0.0,2.9,-1.6,35.2*
O=C(O)c1cc(=O)c(O)c2c(O)c(O)c(O)cc2c1,-0.2,89.1*,0.2,-0.6
CCNC(=O)N1CCCC(N2CCN(Cc3ccc4c(c3)OCO4)CC2)C1 (stereo unspecified),0.1,9.1,0.3,-1.9
O=C(CSc1nc2ccccc2c(=O)n1NS(=O)(=O)c1ccc(Cl)cc1)c1ccccc1,0.0,-4.3,0.0,-0.8
COc1ccc(C)cc1Cn1c(-c2nonc2N)nc2ccccc21,0.2,0.3,0.2,52.9*
O=C(NCCc1ccc(O)cc1)c1ccc2nc(Nc3ccc(-n4ccnc4)cc3)sc2c1,0.1,2.3,1.6,3.1
O=C(Nc1ccc(Cl)cc1)C1C2C=CC3(O2)C1C(=O)N(Cc1ccccc1Cl)C3C(=O)NC1CCCCC1 (stereo unspecified),0.0,8.2,-0.8,-1.7
CN1C(=O)N(c2ccc(Cl)cc2)S(=O)(=O)c2ccccc21,0.1,4.5,0.9,8.5
COc1ccc(/C(C)=N/Nc2nc(-c3cccnc3)nc3ccccc23)cc1OC,0.3,24.1,-2.3,33.4*
Cc1ccc(C(=O)CNC(=O)c2ccccc2)cc1,-0.1,3.9,-7.6,65.4*
Cc1ccc2nc(-c3cccc(Cl)c3)cn2c1,0.0,7.5,-8.3,76.7*
COc1ccc(C2NC(=O)NC(C)=C2C(=O)OCC(C)C)cc1 (stereo unspecified),0.0,5.5,1.0,15.0
O=C(O)C1Nc2ccc3ccccc3c2C2C=CCC12 (stereo unspecified),0.0,23.9,0.4,-1.8
Fc1cc(-c2nc(Nc3cccc(CN4CCCC4)c3)ncc2F)cc(N2CCOCC2)c1,0.4,11.0,-1.1,93.3*
COc1ccc(CNc2cc(C)nc(Nc3ccc(N4CCOCC4)cc3)n2)cc1,-0.3,8.2,2.0,37.2*
COc1ccc2cc3c(N)nn(C(=O)c4ccc(Br)o4)c3nc2c1,-0.1,13.8,-0.1,43.3*
O=C(NCc1cccc(Oc2ccc(F)cc2)c1)c1cccnc1,0.3,-1.8,-0.6,-49.8
O=C(Nc1cccc(O)c1)c1c(O)c2c([nH]c1=O)CCCC2,-0.1,1.8,1.0,55.9*
COc1ccc(/C=C/C2=NN(c3ccccc3)C(c3ccc(OC)cc3OC)C2)c(OC)c1 (stereo unspecified),2.7*,-55.0,0.8,1.8
Cc1ccc(S(=O)(=O)C2CCN(C(=O)c3cc(C)n(C)n3)CC2)cc1,0.0,2.8,0.1,7.5
SMILES,FBW7 activator,MITF inh,GPR151 ag,TEAD-YAP inh
C(=N/Nc1nnc2c(n1)[nH]c1ccccc12)/c1c[nH]c2ccccc12,0.9,0.9,-0.5,-2.4
COc1ccc(-c2noc(CSc3nnc(C)n3-c3ccccc3)n2)cc1OC,-0.3,-8.2,-0.6,-4.3
COC(=O)C(C)N1C(=O)S/C(=C/c2cc(OC)c(OC)cc2Cl)C1=O (stereo unspecified),0.1,11.4,0.9,-2.4
CC(C)(C)c1ccc(OCC(=O)Nc2ncn[nH]2)c(Br)c1,0.7,10.4,-0.8,7.3
Cc1cccc(-n2nc([N+](=O)[O-])c(=NCCc3ccccc3)n2O)c1,-0.4,16.8,-0.8,-8.5
COC(=O)c1ccccc1C(=O)N1CCN(c2nc3ccc(SC)cc3s2)CC1,-0.1,5.0,-1.0,46.9*
O=C(Nc1ccc([N+](=O)[O-])cc1Br)c1ccccc1O,-0.1,9.7,-2.3,78.1*
